Experiment in all cases: NCI-60 one-dose screen, 48 h (100 = growth as untreated, 0 = no growth, -100 = all killed)
Assay [1] deals with DU-145 prostate. The note with it: 10 µM unless noted.
In assay [2] the test system is MALME-3M melanoma. The note with it: 10 µM unless noted.
For assay [3], the system named is MDA-MB-231 breast. The note with it: 10 µM unless noted.
Assay [4] concerns RXF 393 renal. The note with it: 10 µM unless noted.
Assay [5] deals with SF-268 CNS. The note with it: 10 µM unless noted.
For assay [6], the system named is SF-295 CNS. The note with it: 10 µM unless noted.
The subject of assay [7] is SF-539 CNS. The note with it: 10 µM unless noted.
Assay [8] relates to UACC-257 melanoma. The note with it: 10 µM unless noted.
Assay [9] concerns M14 melanoma. The note with it: 10 µM unless noted.
Assay [10] relates to HCT-15 colon. The note with it: 10 µM unless noted.
The subject of assay [11] is HT29 colon. The note with it: 10 µM unless noted.
Assay [12] deals with SNB-75 CNS. The note with it: 10 µM unless noted.
Assay [13] deals with SNB-19 CNS. The note with it: 10 µM unless noted.
The subject of assay [14] is U251 CNS. The note with it: 10 µM unless noted.
Assay [15] deals with PC-3 prostate. The note with it: 10 µM unless noted.
For assay [16], the system named is UACC-62 melanoma. The note with it: 10 µM unless noted.
The test system of assay [17] is LOX IMVI melanoma. The note with it: 10 µM.
Assay [18] deals with SK-MEL-28 melanoma. The note with it: 10 µM unless noted.

SMILES strings stand for the structures. About 83,000 compounds went through this panel and 20% of them were active in at least one assay; those are over-represented in the sample as a whole.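 Single-concentration screen, 48 h exposure, 96-well plates. Endpoint: percent growth. Below 10 = active.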 A number with no mark means an inactive call. Active and inactive are the calls of the source.

As to `O=C(NNc1nc2cc(C(F)(F)F)ccc2n2cccc12)c1cnccn1`, the growth in assay [1] was -57.5% (active); in assay [2], -57.2% (active); in assay [3] it was -66.8% (active); in assay [4], -74% (active); in [5] it was -53.4% (active); in assay [6] it was -92.1% (active). The growth in [7] is -83% (active); in assay [8], -83.9% (active); in assay [9], -81.9% (active); in assay [10], -49.6% (active); in assay [11] it was 2.58% (active); in assay [12] it was -69.4% (active). Further, the growth in assay [13] was -56.6% (active); in [14], -95.5% (active); in assay [15], -54.8% (active); in [16], -41.1% (active); in assay [17] it was -67% (active); in assay [18] it was -36.8% (active).
Take `COc1ccc(NC(=O)Cn2c(/C=C/c3cccc([N+](=O)[O-])c3)nc3ccccc3c2=O)cc1`: the growth in [1] is 93.9%; in assay [2], 77%; in assay [3], 15.8%; in assay [4], -6.3% (active); in assay [5] it was 71.6%; in assay [6], 79.2%. Also, the growth in [7] was 7.2% (active); in assay [8], 98.8%; in [9] it was 76.7%; in [10] it was 78.2%; in [11] it was 88%; in [12] it was 1.99% (active). The growth in assay [13] is 72.9%; in assay [14], 36.1%; in assay [15], 94%; in [16], 51.5%; in [17], 50.8%; in [18], 93.7%.
As to `COc1ccc(C2=NN(c3ccccc3)C(c3ccc(OCc4ccccc4)c(OC)c3)C2)cc1OC` (stereo not given), the growth in assay [1] was 113%; in assay [2], 99.1%; in assay [3] it was 101%; in [4], 86.2%; in assay [5] it was 90%; in assay [6], 91.3%. In addition, the growth in assay [7] was 98.7%; in [8] it was 90.9%; in [9], 91.2%; in [10], 93.8%; in [11], 86.6%; in assay [12], 97.3%. In addition, the growth in assay [13] was 98.9%; in [14] it was 108%; in [15] it was 92.7%; in assay [16] it was 85.1%; in [17], 105%; in assay [18], 104%.
`Cc1cc(N=C2NC(=O)CS2)n[nH]1`: the growth in assay [1] was 119%; in assay [2], 94.8%; in [3], 104%; in assay [4], 128%; in [5] it was 95.8%; in [6] it was 101%. Also, the growth was 97.6% in assay [7]; 118% in assay [8]; 96.5% in assay [9]; 104% in [10]; 114% in assay [11]; 107% in assay [12]. For the same compound, the growth is 103% in assay [13]; 110% in [14]; 100% in assay [15]; 93.5% in assay [16]; 94.6% in assay [17]; 108% in assay [18].
Regarding `O=C1N/C(=N\c2nccs2)S/C1=C\C=C/c1ccccc1`, the growth in assay [1] is 49.1%; in [2], 42.6%; in assay [3], 51.6%; in assay [4], 88.6%; in assay [5], 39.2%; in assay [6], 21.9%. Besides, the growth in assay [7] was 13%; in [8], 8.23% (active); in assay [9], -21% (active); in assay [10], 28.1%; in [11] it was 25.5%; in assay [12] it was 83.5%. The growth in assay [13] is 26.6%; in [14], 8.95% (active); in assay [15], 46.6%; in [16] it was -24% (active); in assay [17], 28.3%; in assay [18] it was 18%.
For the compound `CCN1CCN(Cc2ccc(C(=O)Nc3cccc(C#Cc4cccc5[nH]nc(N)c45)c3)cc2C(F)(F)F)CC1`, the growth in assay [1] was -41.8% (active); in assay [2], -76.2% (active); in assay [3] it was -90.8% (active); in assay [4], -87.6% (active); in assay [5], -61.6% (active); in [6], -87.1% (active). Further, the growth in assay [7] is -97.4% (active); in assay [8] it was -89.3% (active); in [9], -95.2% (active); in assay [10] it was -87.6% (active); in [11], -10.5% (active); in assay [13] it was -88.7% (active). The growth in [14] is -94.6% (active); in assay [15], -14% (active); in assay [16], -74.7% (active); in assay [17] it was -92.6% (active); in assay [18], -95% (active).
On to `COc1ccc(C(=O)/C=C/c2cccnc2)cc1S(N)(=O)=O`, for which the growth in [1] was 22%; in assay [2], 77.5%; in [3], 60.5%; in assay [4], 54.1%; in assay [5], 44.4%; in [6] it was 38.9%. Further, the growth was 3.62% (active) in assay [7]; 72.1% in assay [8]; 66.2% in assay [9]; 4.61% (active) in assay [10]; 24% in [11]; 64.2% in [12]. In addition, the growth in assay [13] is 45.4%; in [14], 11.2%; in assay [15], 78.4%; in [16] it was 74.8%; in [17] it was -15.3% (active); in assay [18], 65.7%.

Values taken from PubChem BioAssay (NCI).
